# Measured potencies and affinities stand elsewhere. A number with no mark means an inactive call.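 How the source made its calls: active means fluorescent signal decreased by at least 40%; inconclusive means no clear call, values can overlap the other calls; inactive means the rest, including activity opposite to the expected direction.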
# Test: fibronectin fibrillogenesis inhibitors in fibroblasts, dose response, AH1F cells, Alexa488-fibronectin fluorescence, cherry-pick, set 2 (AID 1117283);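 further: AH1F fibroblasts given Alexa488-labelled fibronectin at 24 nM final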
# Details: Alexa488-fibronectin deposition fluorescence, overnight; series mostly up to 35 µM; activity change, negative = inhibition: at the top concentration
row,SMILES,"activity change, negative = inhibition"
1,CCOc1cccc(C(=O)Nc2ccc(N(CC)CC)cc2)c1,1.45%
2,O=C(CCNS(=O)(=O)c1cccc2nonc12)NC1CCCc2ccccc21 (configuration not stated),2.12%
3,COc1ccccc1CC(=O)OC(C)C(=O)Nc1ccc(S(=O)(=O)N2CCCCC2)cc1 (configuration not stated),10.7%
4,CC(C)NC(=O)N(C)C[C@H]1Oc2ccc(NC(=O)CCN3CCOCC3)cc2C(=O)N([C@H](C)CO)C[C@@H]1C,-5.12%
5,O=C(Nc1ccccc1F)N1C[C@@H]2[C@H](c3ccccc31)[C@H](CO)N2C(=O)C1CCOCC1,4.14%
6,C=CCC[C@H](Cc1ccc(F)cc1)C(=O)OC[C@H](Cc1c[nH]c2ccccc12)NC(=O)[C@@H](CC=C)CC(=O)N[C@@H](CO)Cc1ccccc1,-11.5%
7,N#Cc1ccc(-c2ccc3c(c2)[C@@H]2[C@@H](CCN2S(=O)(=O)c2ccccc2F)[C@H](CO)N3)cc1,27.1%
8,C[C@@H]1CN([C@H](C)CO)C(=O)c2cc(NC(=O)C3CCCCC3)ccc2O[C@@H]1CN(C)Cc1ccc(-c2ccccc2)cc1,-5.41%
9,O=C(C[C@@H]1C[C@@H]2c3cc(NC(=O)c4ccc5c(c4)OCO5)ccc3O[C@@H]2[C@@H](CO)O1)NCc1ccc(Oc2ccccc2)cc1,3.19%
10,N#C[C@H]1[C@H](c2ccccc2C2=CCCCC2)[C@H](CO)N1S(=O)(=O)c1ccccc1,-0.083%
11,C[C@H]1CN([C@@H](C)CO)C(=O)c2cccc(NC(=O)Nc3ccc(C(F)(F)F)cc3)c2O[C@@H]1CN(C)C(=O)Nc1cccc2ccccc12,4.08%
12,Cc1cc(C)n2ncc(C(=O)NCc3ccc(Cl)cc3)c2n1,-4.65%
13,COC(=O)c1cn(CC(=O)NCc2ccco2)c2ccccc12,-4.91%
14,Nc1nc(-c2cc3c(cc2Cl)OCCO3)cs1,11.5%
15,CC1CN(C(=O)c2cc3c(=O)n4ccccc4nc3n2C)CC(C)O1 (configuration not stated),-6.58%
16,O=C(Nc1nc(-c2ccncc2)cs1)C1COc2ccccc2O1 (configuration not stated),3.61%
17,COCC(=O)Nc1ccc2c(c1)C(=O)N(C)[C@@H]1CC[C@H](CC(=O)NCc3ccccc3Cl)O[C@H]1CO2,-3.95%
18,COc1ncccc1C(=O)NC1CCCc2c1cnn2-c1ccc(C)c(C)c1 (configuration not stated),-5.54%
19,C[C@H](O)C#Cc1ccc2c(c1)O[C@H](CN(C)C)[C@@H](C)CN([C@H](C)CO)S2(=O)=O,-7.32%

row,SMILES,"activity change, negative = inhibition"
1,CN1c2ccc(-c3ccccc3)cc2[C@@H]2[C@@H](CCN2C(=O)CN2CCOCC2)[C@@H]1CO,-1.89% [at 30 µM]
2,C[C@@H]1CN([C@@H](C)CO)C(=O)c2cc(NC(=O)C3CCCCC3)ccc2O[C@H]1CN(C)Cc1ccc(-c2ccccc2)cc1,3.11%
3,C[C@@H]1CN([C@H](C)CO)C(=O)c2cc(NC(=O)CCCN(C)C)ccc2O[C@@H]1CN(C)Cc1ccc(-c2ccccc2)cc1,2.6%
4,COc1cccc(S(=O)(=O)N2CC[C@@H]3[C@H]2c2cc(-c4ccc(C#N)cc4)ccc2N[C@@H]3CO)c1,0.219%
5,NC(=O)C1=C[C@H](c2coc3ccccc3c2=O)C[C@H](OCCCCO)O1,12.8%
6,COc1ccc(S(=O)(=O)N2CCCCC2c2cc(C(=O)Nc3ccc4c(c3)OCO4)no2)cc1 (configuration not stated),1.69%
7,C[C@H](O)C#Cc1ccc2c(c1)O[C@@H](CN(C)C)[C@H](C)CN([C@@H](C)CO)S2(=O)=O,-3.5%
8,Cc1oc2ccc(O)cc2c1C(=O)c1ccc(Br)cc1,-1.43%
9,C[C@@H]1CN([C@@H](C)CO)C(=O)c2cc(NC(=O)CCCN(C)C)ccc2O[C@@H]1CN(C)Cc1ccc(-c2ccccc2)cc1,-1.8%
10,COC(=O)C[C@H]1CC[C@@H]2[C@@H](COc3ccc(NC(=O)Cc4cccs4)cc3C(=O)N2C)O1,4.16%
11,N#Cc1ccc(-c2ccc3c(c2)[C@@H]2[C@@H](CCN2S(=O)(=O)c2cccc(F)c2)[C@H](CO)N3)cc1,-5.91%
12,COc1ccc(-c2oc3ncnc(NCCCN4CCOCC4)c3c2-c2ccc(OC)cc2)cc1,-3.3%
13,O=C(NCc1ccccc1)c1ccc(-c2cn[nH]c2)c2ccoc12,2.33%
14,CCC(C)(C)NC(=O)C(OC(=O)c1ccco1)c1ccccc1OC (configuration not stated),3.17%
15,COCC(=O)Nc1ccc2c(c1)C(=O)N(C)[C@H]1CC[C@H](CC(=O)NCc3ccccc3Cl)O[C@H]1CO2,-9.35%
16,CO[C@@H]1CN(C)C(=O)c2cc(NC(=O)Nc3cc(Cl)cc(Cl)c3)ccc2OC[C@H](C)NC[C@@H]1C,0.389%
17,CO[C@H]1CN(C)C(=O)c2cc(NC(=O)Nc3cc(Cl)cc(Cl)c3)ccc2OC[C@H](C)NC[C@H]1C,-12.7%
18,CC(C)(C)[S@](=O)N1Cc2cc(C(=O)NCc3ccccc3F)nc(-c3cccc(-c4cncnc4)c3)c2[C@@H]1CCO,7.09%

# Reference: PubChem BioAssay AID1117283 (Broad Institute, 2014)
